In the library only some 19% were active in any assay of this set; here they are far more common.
HT1080-NT tox: kills 2HG-producing HT-1080-NT fibrosarcoma cells; HT-1080-NT fibrosarcoma viability, CellTiter-Glo ATP luminescence, 48 h; 360,000 tested, 1.6% active; Potency, µM (series often up to 46.1 µM), for the others: at the top dose activity, negative = less viability, most hits filed as cytotoxic;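 also: NT is the 2HG producing partner of a matched IDH1 knockdown line; potency is read from the fitted curve at half-maximal effect; 0% = DMSO-treated cells and -100% = media-only wells without cells; nearly all actives have a fitted effect of over 55% in size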
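Toxicity toward the 2HG-producing NT line was scored as %Activity, normalised to DMSO and no-cell wells, from CellTiter-Glo luminescence after 48 hours' treatment.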
HT1080 IDH1KD tx: kills HT-1080 cells with IDH1 knockdown. Potency, µM (doses to about 46.1 µM), for the others: top-dose activity, negative = toxicity, usual class: cytotoxic. 360,000 tested, 2% active. HT-1080 IDH1 knockdown viability, ATP luminescence, 48 h. AID 686971;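 also: potency is read from the fitted curve at half-maximal effect; 0% = DMSO wells and -100% = cell-free medium wells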
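Luminescent ATP read-out (CellTiter-Glo, 10 min at room temperature) after 48 h compound exposure at 37 °C gave viability of IDH1-knockdown HT-1080 cells. Activity was normalised to DMSO and cell-free wells, then fitted as concentration-response curves.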
TDP1 cell CPT: DT40-hTDP1 cell growth loss with CPT | chicken DT40 Tdp1-/-;hTDP1 cells + 20 nM CPT, ATP luminescence, 48 h | Potency, µM (titrated, usually from 46.2 µM), inactives show at the highest dose activity change, negative = growth inhibition, most hits filed as inhibitors | 420,000 tested, 12% active | AID 686979; also: potency is read from the fitted curve at half-maximal effect; nearly all actives have a fitted effect of over 55% in size
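Chicken DT40 Tdp1-/- cells complemented with human TDP1, 400 cells/well, exposed to compounds plus 20 nM camptothecin for at least 48 h at 37 C; viability read as ATP content by CellTiter-Glo luminescence.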
TDP1 cell noCPT: qHTS for Inhibitors of human tyrosyl-DNA phosphodiesterase 1 (TDP1): qHTS in cells in absence of CPT. DT40 Tdp1-/- hTDP1 cells, no CPT, ATP luminescence, 48 h. Potency, µM (series often up to 46.2 µM), inactives show at the highest dose activity change, negative = growth inhibition, actives largely listed as inhibitors. 420,000 tested, 15% active. AID 686978, 2013; also: potency is read from the fitted curve at half-maximal effect; nearly all actives have a fitted effect of over 55% in size
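Growth kinetics read by CellTiter-Glo luminescence after ≥48 hr at 37 °C. Cells: DT40 Tdp1-/- stably carrying human TDP1, 400 per well, compound exposure in the absence of CPT (DMSO vehicle).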
uPA surface inh: blocks generation of uPA at the cell surface | 330,000 tested, 0.31% active | cell surface uPA generation assay, qHTS | Potency, µM (top dose mostly 38.3 µM), for the others: at the highest dose activity change, negative = inhibition, hits mostly inhibitors | AID 540303; active = well fitted inhibition curve with a large enough effect; inconclusive = small, poorly fitted or top-dose-only effect; inactive = no such curve, though single readings can be large or run the other way; tested in mouse RAW 264.7 cells; also: potency is read from the fitted curve at half-maximal effect; nearly all actives have a fitted effect of over 55% in size
IL-1B inflam inh: inflammasome signaling inhibition, IL-1 beta readout; activity change, % at 57.5 µM; THP-1 LPS/ATP IL-1B secretion, AlphaLISA, 16 h; active compounds read low; AID 743279; 360,000 tested, 4.7% active; in the data active = activity change below about -50%; inconclusive = mostly about -30% to -49%
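THP-1 cells pretreated 1 hr with compounds (up to 57.5 uM final), then stimulated with LPS (250 ng/mL final) plus ATP (1.25 mM final); secreted IL-1B measured by AlphaLISA after 16 hr, decreased signal indicating inhibition.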
Numbers without * were called inactive; ? = inconclusive; . = no result given; [ ] = dose if it differs, or a comment. Unless noted, calls follow the shape of the dose curve; as a rule, active = well fitted curve in the direction sought with a large enough effect; inconclusive = small, poorly fitted or top-dose-only effect, or another doubt; inactive = no such curve, though single readings can be large; an effect the other way counts as inactive or inconclusive. Unless noted, % is scaled to controls: 0 for no effect and ±100 for the full control effect.

SMILES | HT1080-NT tox | HT1080 IDH1KD tx | TDP1 cell CPT | TDP1 cell noCPT | uPA surface inh | IL-1B inflam inh
O=C(c1ccccc1)N1CCC(CC2CC(c3cccc(Br)c3)=NO2)(C(=O)NCC2CCCCC2)CC1 (centres undefined) | -9% | -5% | ? | ? | ? | -24
Cc1ccc(Cl)cc1N1CCN(S(=O)(=O)c2ccc3oc(=O)c4ncn(C)c4c3c2)CC1 | . | . | -4% | -3% | . | .
Cc1ccc(S(=O)(=O)N2C[C@H]3C(=O)C[C@@H](c4ccccc4)N(S(=O)(=O)c4ccccc4[N+](=O)[O-])[C@H]3C[C@H]2c2ccccc2)cc1 | 23% | 7% | -10% | -7% | . | 0
COc1ccc(C(=O)NCc2ccc3c(c2)CCN3C(C)=O)c(OC)c1 | . | . | -17% | -15% | . | .
O=C1NC(c2ccccc2)(C(F)(F)F)SC2=CCCCCN12 (centres undefined) | 8% | 6% | -27% | -22% | 2% | 9
Cc1nc2ncnn2c(N2CCCC(C(=O)Nc3ccc4c(c3)CCC4)C2)c1C (centres undefined) | ? | -22% | 21µM* | 23µM* | . | -5
COc1ccccc1N(CC(=O)NCCSc1ccccc1)S(=O)(=O)c1ccccc1 | 7% | -4% | ? | 18µM* | 9% | -14
COCCNC(=O)C1=C(N)C(C(=O)Nc2ccc(C)c(S(=O)(=O)N3CCCCC3)c2)SC1=Nc1ccc(C)cc1C (centres undefined) | 13µM* | ? | 18µM* | 18µM* | -15% | -20
Cc1cc(Nc2cccc(Cl)c2)nc2ccc(NC(=O)Cc3cccc(C(F)(F)F)c3)cc12 | . | . | 9.2µM* | 7.3µM* | . | .
COc1ccccc1-c1ccnc(-n2ncc(C(=O)N(C)C(C)c3ccon3)c2C2CC2)n1 (centres undefined) | . | . | -11%[9.04 µM] | -23% | . | .
CC(=O)NCCNC(=O)C1(C)Cc2c(-c3ccc(NC(C)=O)cc3)ccnc2O1 (centres undefined) | 6% | 25% | -1% | ? | . | 29
COc1ccc(S(=O)(=O)Nc2ccc(Cc3ccncc3)cc2)cc1OC | -22% | -21% | 12µM* | 15µM* | . | ?
Cc1csc2nc(O)c(C(=O)NCCCc3ccccc3)c(=O)n12 | -4% | 10% | 15µM* | 15µM* | -1% | 8
CCCCN(C=O)c1c(CC)nc2ccc(C(=O)N3CCCCC3)cn12 | 17% | 2% | ? | 8% | . | -2
CCOC(=O)C1CCN(C(=O)c2ccc(NC(=O)c3nsc4ccccc34)cc2)CC1 | . | . | 21µM* | ? | . | .
O=C(/C=C/c1ccnc2ccccc12)c1cccs1 | 18µM* | 18µM* | 4.6µM* | 13µM* | 0% | -118*
CCOc1ccccc1NC(=O)C1=C(C)Nc2ncnn2C1c1ccc(C)o1 (centres undefined) | . | . | 0% | -1% | . | .
Cc1ccc(S(=O)(=O)N2CCN(C(=O)COC(=O)CSc3ccc(C)c(C)c3)CC2)c(C)c1 | 19% | 7% | 5% | -6% | -5% | -2
CN(c1ccccc1)S(=O)(=O)c1cccc(NC(=O)c2cc(=O)c3ccccc3o2)c1 | -20% | -26% | 16µM* | 12µM* | -12% | -52*
CCOC(=O)c1cc(S(=O)(=O)Nc2ccccc2)[nH]n1 | . | . | -15% | -16% | . | .
CCOC(=O)c1c(S(=O)(=O)N2CCC(C(=O)NCc3ccc(F)cc3)CC2)c(C)n(C)c1C | . | . | -20% | -12% | . | .
O=C(CCS(=O)(=O)c1nc(-c2cccs2)cc(C(F)(F)F)n1)Nc1ccc(F)c(Cl)c1 | . | . | 4.6µM* | 9.2µM* | . | .
COc1cc2c(cc1OC)CN(CC(=O)Nc1ccccc1C(=O)NC1CC1)CC2 | -9% | -1% | -26% | 11% | -2% | -16
COc1ccc(C)cc1NC(=O)C(=O)NNC(=O)COc1ccc(Cl)cc1 | ? | ? | ? | 23µM* | 9% | 6
Cc1[nH]c2ccccc2c1CCN(Cc1cccnc1)C(=S)Nc1ccc(F)cc1 | -1% | -8% | 16µM* | 16µM* | 15% | -21
Cc1ccc(C(c2nnnn2CCc2ccccc2)N2CCSCC2)cc1 (centres undefined) | -1% | 0% | 16µM* | ? | 4% | -18
O=C(NCCC1=CCCCC1)c1cnccn1 | 0% | 2% | -12% | -24% | 4% | 3

Bioassay records deposited in PubChem BioAssay by National Center for Advancing Translational Sciences (NCATS).
